Experimental findings from PubChem BioAssay (NCATS) are described below.

SMILES strings stand for the structures. “And” between values parts separate entries of the source, which are not always exact repeats. Equal values may be shown once. Results filed as inconclusive are left out. The source made the active and inactive calls. Unless noted, calls follow the shape of the dose curve; as a rule, active = well fitted curve in the direction sought with a large enough effect; inconclusive = small, poorly fitted or top-dose-only effect, or another doubt; inactive = no such curve, though single readings can be large; an effect the other way counts as inactive or inconclusive.
Potency is read from the fitted curve at half-maximal effect.

Chain of Nuclear receptor ROR-gamma (Homo sapiens) (P51449 whole entry, looked up): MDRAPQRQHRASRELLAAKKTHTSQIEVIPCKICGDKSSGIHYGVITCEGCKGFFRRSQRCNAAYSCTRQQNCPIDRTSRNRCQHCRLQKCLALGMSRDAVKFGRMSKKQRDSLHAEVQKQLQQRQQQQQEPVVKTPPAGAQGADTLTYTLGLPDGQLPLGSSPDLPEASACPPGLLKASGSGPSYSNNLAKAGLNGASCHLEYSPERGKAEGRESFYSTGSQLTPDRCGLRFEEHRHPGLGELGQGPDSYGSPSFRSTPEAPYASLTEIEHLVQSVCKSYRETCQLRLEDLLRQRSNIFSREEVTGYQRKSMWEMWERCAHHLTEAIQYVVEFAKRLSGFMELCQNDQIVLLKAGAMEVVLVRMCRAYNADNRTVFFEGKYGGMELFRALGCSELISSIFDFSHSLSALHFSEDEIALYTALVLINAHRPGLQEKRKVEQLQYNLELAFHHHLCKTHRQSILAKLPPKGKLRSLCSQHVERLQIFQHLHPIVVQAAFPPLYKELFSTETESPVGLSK
Chain of Peroxisome proliferator-activated receptor alpha (Homo sapiens) (Q07869 whole entry, looked up): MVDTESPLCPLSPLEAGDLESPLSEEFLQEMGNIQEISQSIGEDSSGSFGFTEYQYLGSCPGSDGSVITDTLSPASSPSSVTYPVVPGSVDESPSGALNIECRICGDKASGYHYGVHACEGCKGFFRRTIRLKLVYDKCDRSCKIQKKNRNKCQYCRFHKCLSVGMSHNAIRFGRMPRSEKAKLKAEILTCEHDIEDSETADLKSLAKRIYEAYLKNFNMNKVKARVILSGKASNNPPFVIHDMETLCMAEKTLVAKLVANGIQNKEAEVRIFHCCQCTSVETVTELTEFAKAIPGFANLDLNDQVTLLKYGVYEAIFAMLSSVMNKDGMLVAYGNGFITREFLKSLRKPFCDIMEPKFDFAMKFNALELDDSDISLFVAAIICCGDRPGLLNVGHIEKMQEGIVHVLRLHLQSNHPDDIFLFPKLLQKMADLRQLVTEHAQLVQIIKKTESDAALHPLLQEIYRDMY

The first test addresses Peroxisome proliferator-activated receptor alpha (Homo sapiens) (UniProt Q07869). Description: qHTS assay for small molecule agonists of the peroxisome proliferator-activated receptor alpha (PPARalpha) signaling pathway (AID 651778). As to max response: % of control where 0% means no effect. The note with it: PathHunter PPARalpha complementation, chemiluminescence, 6 h; max response: hits give high values. In short, it runs like this:
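Cells plated at 2,000/well and held overnight at 37 C, 5% CO2, then compound added by pin tool for 6 hr; after PathHunter detection reagent and 60 min at room temperature, chemiluminescence from enzyme complementation was read.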
A general note: Quantitative high-throughput screening tests each substance at several concentrations.
In the case of `c1cc(OCC2CO2)cc(OCC2CO2)c1` (configuration not stated), the max response was -3.13% (inactive) and -3.49% (inactive).

Consider `Cc1cc(Nc2ccc(O)cc2)ccc1N`, for which the max response was -7.64% (inactive).

Regarding `CN(C)c1ccc(C2(c3ccc(N(C)C)cc3)OC(=O)c3cc(N(C)C)ccc32)cc1`, the max response was -2.57% (inactive).

`CO[C@H]1/C=C/O[C@@]2(C)Oc3c(C)c(O)c4c(O)c(c5c(c4c3C2=O)NC2(CCN(CC(C)C)CC2)N=5)=NC(=O)/C(C)=C\C=C\[C@H](C)[C@H](O)[C@@H](C)[C@@H](O)[C@@H](C)[C@H](OC(C)=O)[C@@H]1C`: the max response is -2.63% (inactive).

Regarding `O=C(OCC(COC(=O)c1ccccc1)(COC(=O)c1ccccc1)COC(=O)c1ccccc1)c1ccccc1`, the max response was -8.1% (inactive).

Consider `ClC1=C(Cl)C(Cl)(Cl)C(Cl)=C1Cl`, for which the max response is -0.568% (inactive) and 0.283% (inactive).

For the molecule `CC(=O)Nc1ccc(C(=O)CCl)cc1`, the max response was -5.76% (inactive) and -2.53% (inactive).

On to `CC/C(=C(\c1ccccc1)c1ccc(OCCN(C)C)cc1)c1ccc(O)cc1`, for which the max response was -3.76% (inactive).

As for `Nc1ccc2cc3ccccc3cc2c1`, the max response is -3.75% (inactive).

In the case of `c1ccc2c(c1)-c1cccc3c1c-2cc1ccccc13`, the max response is -0.066% (inactive) and -2.89% (inactive).

Take `O=C=Nc1ccc(Cc2ccc(N=C=O)cc2)cc1`: the max response is -0.535% (inactive) and -0.74% (inactive).

Regarding `Cc1cc(O)c(C(C)(C)C)cc1Sc1cc(C(C)(C)C)c(O)cc1C`, the Potency was 11.2 µM (active) and 4.47 µM (active).

Turning to `CCC(C)Nc1ccc(NC(C)CC)cc1` (configuration not stated), the max response is -4.78% (inactive) and -5% (inactive).

For `CNc1ccc(O)cc1`, the max response was -6.09% (inactive).

On to `C=CC(=O)OCCOCCOC(=O)C=C`, for which the max response was -4.05% (inactive).

Regarding `O=C1OC2(c3cc(Br)c(O)c(Br)c3Oc3c2cc(Br)c(O)c3Br)c2c(Cl)c(Cl)c(Cl)c(Cl)c21`, the max response was 0.0759% (inactive).

Turning to `Oc1ccc2cc(SSc3ccc4cc(O)ccc4c3)ccc2c1`, the max response was -7.41% (inactive).

Turning to `c1ccc2c(c1)ccc1cc3c(ccc4ccccc43)cc12`, the max response was -1.24% (inactive).

Consider `C/C=C1\C(=O)C[C@H]2[C@@H]3CCC4=CC(=O)CC[C@]4(C)[C@H]3CC[C@]12C`, for which the max response is -3.35% (inactive).

Consider `C=C(C)c1ccccc1`, for which the max response was -0.0788% (inactive).

On to `O=C1OC(O)C(C(Cl)Cl)=C1Cl` (configuration not stated), for which the max response was -7.18% (inactive).

Take `Cc1ccc(S(=O)(=O)Oc2ccc(N=Nc3ccc(-c4ccc(N=Nc5c(O)ccc6cc(S(=O)(=O)O)cc(S(=O)(=O)O)c56)c(C)c4)cc3C)cc2)cc1`: the max response is -11.2% (inactive).

The next test concerns the target Nuclear receptor ROR-gamma (Homo sapiens) (UniProt P51449). Kind of test: qHTS assay for small molecule antagonists of the retinoid-related orphan receptor gamma (ROR-gamma) signaling pathway (AID 651802). Also: nearly all actives have a fitted effect of over 60% in size. The note with it: ROR-gamma antagonist cell reporter assay; series mostly up to 92.2 µM. In short, it runs like this:
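Doxycycline-induced reporter activity in engineered CHO cells (TET-inducible ROR, RORE-LUC) was measured by luminescence after 16hr compound exposure at 37C.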
With `Cc1cc(Nc2ccc(O)cc2)ccc1N`, the Potency is 21.1 µM (active).

Regarding `CN(C)c1ccc(C2(c3ccc(N(C)C)cc3)OC(=O)c3cc(N(C)C)ccc32)cc1`, the Potency entry is “inactive”.

For the molecule `CO[C@H]1/C=C/O[C@@]2(C)Oc3c(C)c(O)c4c(O)c(c5c(c4c3C2=O)NC2(CCN(CC(C)C)CC2)N=5)=NC(=O)/C(C)=C\C=C\[C@H](C)[C@H](O)[C@@H](C)[C@@H](O)[C@@H](C)[C@H](OC(C)=O)[C@@H]1C`, the Potency result was “inactive”.

As for `O=C(OCC(COC(=O)c1ccccc1)(COC(=O)c1ccccc1)COC(=O)c1ccccc1)c1ccccc1`, the Potency entry was “inactive”.

`CC(=O)Nc1ccc(C(=O)CCl)cc1`: the Potency was 9.44 µM (active).

Regarding `Nc1ccc2cc3ccccc3cc2c1`, the Potency entry was “inactive”.

Turning to `O=C=Nc1ccc(Cc2ccc(N=C=O)cc2)cc1`, the Potency entry was “inactive”.

As for `Cc1cc(O)c(C(C)(C)C)cc1Sc1cc(C(C)(C)C)c(O)cc1C`, the Potency was 4.22 µM (active).

On to `CCC(C)Nc1ccc(NC(C)CC)cc1` (configuration not stated), for which the Potency was 13.3 µM (active).

Take `O=C1OC2(c3cc(Br)c(O)c(Br)c3Oc3c2cc(Br)c(O)c3Br)c2c(Cl)c(Cl)c(Cl)c(Cl)c21`: the Potency entry was “inactive”.

Regarding `C/C=C1\C(=O)C[C@H]2[C@@H]3CCC4=CC(=O)CC[C@]4(C)[C@H]3CC[C@]12C`, the Potency was 33.5 µM (active).

Regarding `C=C(C)c1ccccc1`, the Potency entry is “inactive”.

Tested on in another test: not listed separately
Description: qHTS assay for small molecule agonists of the antioxidant response element (ARE) signaling pathway measured by Nrf2-dependant transcriptional activity (AID 720636; active = well fitted curve in the direction sought with a large enough effect in the repeat runs; an effect the other way counts as inactive or inconclusive). Particulars: ARE-luc HepG2, Nrf2 luciferase reporter, 16 h; series mostly up to 92.4 µM. The method, boiled down:
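Cells: ARE-luc HepG2 with Nrf2-responsive luciferase. Medium contained 1% dialyzed FBS. Compound exposure lasted 16 hr at 37 C and 5% CO2, followed by ONE-Glo luciferase detection.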
Consider `Cc1cc(Nc2ccc(O)cc2)ccc1N`, for which the Potency result was “inactive”.

As to `CN(C)c1ccc(C2(c3ccc(N(C)C)cc3)OC(=O)c3cc(N(C)C)ccc32)cc1`, the Potency result is “inactive”.

With `CO[C@H]1/C=C/O[C@@]2(C)Oc3c(C)c(O)c4c(O)c(c5c(c4c3C2=O)NC2(CCN(CC(C)C)CC2)N=5)=NC(=O)/C(C)=C\C=C\[C@H](C)[C@H](O)[C@@H](C)[C@@H](O)[C@@H](C)[C@H](OC(C)=O)[C@@H]1C`, the Potency result is “inactive”.

Turning to `O=C(OCC(COC(=O)c1ccccc1)(COC(=O)c1ccccc1)COC(=O)c1ccccc1)c1ccccc1`, the Potency result is “inactive”.

Turning to `ClC1=C(Cl)C(Cl)(Cl)C(Cl)=C1Cl`, the Potency result was “inactive”.

As to `O=C=Nc1ccc(Cc2ccc(N=C=O)cc2)cc1`, the Potency result was “inactive”.

With `Cc1cc(O)c(C(C)(C)C)cc1Sc1cc(C(C)(C)C)c(O)cc1C`, the Potency result was “inactive”.

As to `CCC(C)Nc1ccc(NC(C)CC)cc1` (configuration not stated), the Potency entry is “inactive”.

`CNc1ccc(O)cc1`: the Potency was 37.6 µM (active).

On to `C=CC(=O)OCCOCCOC(=O)C=C`, for which the Potency was 66.8 µM (active).

With `O=C1OC2(c3cc(Br)c(O)c(Br)c3Oc3c2cc(Br)c(O)c3Br)c2c(Cl)c(Cl)c(Cl)c(Cl)c21`, the Potency entry was “inactive”.

As to `C=C(C)c1ccccc1`, the Potency result was “inactive”.

In the case of `Cc1ccc(S(=O)(=O)Oc2ccc(N=Nc3ccc(-c4ccc(N=Nc5c(O)ccc6cc(S(=O)(=O)O)cc(S(=O)(=O)O)c56)c(C)c4)cc3C)cc2)cc1`, the Potency entry was “inactive”.
